Assay outcomes from PubChem.
Only some compounds are listed: those with a hit (about 2.4% of all), similar ones and a draw of the others.
SENP8 block-1: SENP8 protease inhibitors, primary screen, biochemical, luminescence; Sentrin-specific protease 8 (Homo sapiens), Q96LD8; purified SENP8, Z-RLRGG-aminoluciferin cleavage; inhibition, % at 10 µM; 330,000 tested, 1.2% active; in the data active = inhibition above about 50%
SENP6 block: SENP6 protease inhibitors, primary screen, biochemical, luminescence, uHTS | AID 2599, 2010 | 330,000 tested, 1.8% active | Sentrin-specific protease 6 (Homo sapiens), Q9GZR1 | inhibition, % at 10 µM | Recombinant SENP6 catalytic domain, aminoluciferin luminescence;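 active = inhibition above about 50% at the single tested dose, limit read from the data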;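 also: plate controls were DMSO wells with enzyme for no effect and DMSO wells lacking enzyme for full effect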
Target sequence (Q9GZR1 628-1112 limits assumed): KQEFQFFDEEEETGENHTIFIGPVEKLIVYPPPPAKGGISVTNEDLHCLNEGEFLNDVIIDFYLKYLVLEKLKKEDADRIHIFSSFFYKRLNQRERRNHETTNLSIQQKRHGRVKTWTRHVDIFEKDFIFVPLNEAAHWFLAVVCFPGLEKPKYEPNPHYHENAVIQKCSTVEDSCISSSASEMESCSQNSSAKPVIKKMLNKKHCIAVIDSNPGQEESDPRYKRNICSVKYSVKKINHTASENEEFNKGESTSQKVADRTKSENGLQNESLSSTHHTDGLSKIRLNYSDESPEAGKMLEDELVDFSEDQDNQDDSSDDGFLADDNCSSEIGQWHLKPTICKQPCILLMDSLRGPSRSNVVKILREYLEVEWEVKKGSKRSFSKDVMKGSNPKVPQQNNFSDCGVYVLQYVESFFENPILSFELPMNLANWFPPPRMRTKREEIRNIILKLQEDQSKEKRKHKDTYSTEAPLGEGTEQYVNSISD
SENP8 block-2: human SENP8 protease inhibitors, primary screen, biochemical, fluorescence, Nedd8 protein substrate, uHTS; Sentrin-specific protease 8 (Homo sapiens), Q96LD8; recombinant SENP8; inhibition, % at 20 µM; 360,000 tested, 0.64% active; AID 602440, 2012; in the data active = inhibition mostly above about 40%, no sharp cut-off; inactive = mostly below about 27%
Platelet DG rel: inhibitors of platelet dense granule secretion, primary screen, cell-based, MLPCN, human platelets; 300,000 tested, 0.22% active; AID 1663, 2009; inhibition, %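 (compounds screened at 7.5 µM in platelet-rich plasma)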; human platelet-rich plasma, SFLLRN dense granule ATP release, luminescence;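 active = mean replicate score, as percent of positive control, at or above 50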
SENP7 block: SENP7 protease inhibitors, primary screen, biochemical, luminescence, uHTS; 330,000 tested, 1.5% active; recombinant SENP7, Z-RLRGG-aminoluciferin luminescence, 40 min; Sentrin-specific protease 7 (Homo sapiens), Q9BQF6; inhibition, % at 5 µM;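 active = inhibition above about 50% at the single test dose, limit read from the data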;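 also: plate controls were DMSO with enzyme for no effect and no enzyme buffer wells for full effect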
SENP8 conf: SENP8 protease inhibitors, retest, confirmation, biochemical, luminescence, single concentration; shares compounds with SENP7 block; Recombinant SENP8, Z-RLRGG-aminoluciferin luminescence, 60 min; inhibition, % at 12.5 µM; 6,200 tested, 40% active; AID 488912, 2010;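 active = mean inhibition across replicates above about 50%, limit read from the data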
SENP6 confirm: SENP6 protease inhibitors, confirmation, biochemical, luminescence, single concentration. recombinant SENP6, Z-RLRGG-aminoluciferin luminescence. AID 488915, 2010. 6,200 tested, 58% active. inhibition, % at 12.5 µM. shares compounds with SENP7 block
SENP7 confirm: SENP7 protease inhibitors, retest, confirmation, biochemical, luminescence, single concentration; inhibition, % at 12.5 µM; recombinant SENP7, Z-RLRGG-aminoluciferin luminescence, 40 min; 6,200 tested, 69% active; shares compounds with SENP7 block
Casp3 SENP sel: caspase-3 protease inhibitors, confirmation, selectivity assay for SENP inhibitor project, biochemical, single concentration. shares compounds with SENP7 block. purified caspase-3, Z-DEVD-aminoluciferin luminescence, 60 min. inhibition, % at 12.5 µM. 6,200 tested, 60% active;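 active = mean inhibition above about 50%, limit read from the data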;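 also: plate controls were enzyme with DMSO for no effect and wells without caspase-3 for full effect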
SENP luc ctr: interferes with luciferase luminescence in SENP counter-screen | shares compounds with SENP7 block | Pre-incubated SENP8/Z-RLRGG-aminoluciferin, luciferase luminescence interference | inhibition, % at 12.5 µM | 6,200 tested, 39% active;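 active = mean inhibition above about 50% when retested at one dose, limit read from the data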;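 also: plate controls were DMSO wells with completed reaction for no effect and substrate without enzyme for full effect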
The depositor's hits bear a star; i = inactive; . = no result given.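 The calls were made as follows, unless noted: active = mean inhibition above about 50% in the one-dose retest (limit read from the data); inactive = the rest.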

SMILES | SENP8 block-1 | SENP6 block | SENP8 block-2 | Platelet DG rel | SENP7 block | SENP8 conf | SENP6 confirm | SENP7 confirm | Casp3 SENP sel | SENP luc ctr
CCOC(=O)c1sc(Nc2ccccc2Cl)nc1C | 28 | 63* | -106 | 4 | 42 | 45 | 44 | 73* | 35 | 40
O=C(/C=C/c1ccccc1)Nc1cccnc1Cl | 66* | 74* | 19 | 14 | -1 | 69* | 60* | 90* | 84* | 73*
COc1cc(/C=N/Nc2ccc(C(=O)O)cc2)cc(OC)c1OC | 74* | 88* | -134 | 1 | 71* | 88* | 86* | 98* | 81* | 36
O=C(O)CCNc1ccc(NCCC(=O)O)c2c1C(=O)c1ccccc1C2=O | 20 | 5 | 23 | -3 | 12 | . | . | . | . | .
Cc1cc(-c2ccc3c(c2)COc2c4ccccc4nn2-3)on1 | 86* | 93* | -356 | 17 | 49 | -28 | 7 | 37 | 26 | 7
Cc1ccc(N=Cc2c(C)[nH]n(-c3ccccc3)c2=O)nc1 | -7 | -7 | 21 | -1 | 0 | . | . | . | . | .
Cc1cccc(-c2cc3nc4c(c(NCc5ccco5)n3n2)CCCC4)c1 | 81* | 88* | -267 | 15 | 44 | 17 | 12 | 15 | 24 | 26
O=C(/C=C/Nc1cccc(C(F)(F)F)c1)c1ccco1 | 5 | 26 | -364 | 9 | -7 | . | . | . | . | .
Oc1ccc(-c2nc3ncccn3c2Nc2ccc3c(c2)OCO3)cc1 | 17 | 86* | 13 | 4 | 93* | 9 | 8 | -7 | -3 | 6
CCC(=O)OCCNc1cc(Sc2nc3ccccc3s2)c2nonc2c1[N+](=O)[O-] | 41 | 72* | 60* | -2 | 44 | 1 | 12 | -4 | -2 | -3
COc1ccc(C(=O)/C=C/c2ccccc2F)c(OC(=O)c2ccc([N+](=O)[O-])cc2)c1 | 28 | 60* | 25 | -1 | -8 | 13 | 10 | -6 | 8 | 4
COCc1cn(CC(C)n2c(=O)c3ccccc3n2Cc2cc(C(C)C)no2)nn1 (configuration not stated) | . | . | -402 | . | . | . | . | . | . | .
NS(=O)(=O)c1cccc(C(=O)OCC(=O)NC2CCCc3ccccc32)c1 (configuration not stated) | -3 | 11 | 19 | . | -3 | . | . | . | . | .
CS(=O)(=O)c1ccc2nc(NC(=O)c3ccccc3)sc2c1 | 78* | 88* | -42 | 33 | 88* | 14 | 80* | 94* | 88* | 24
O=c1[nH]c2ccccc2nc1/C=C/c1ccc(O)cc1 | 93* | 93* | -385 | 35 | 92* | 97* | 98* | 102* | 92* | 83*
Cc1csc(NC(=O)c2ccoc2C)n1 | 75* | 90* | -19 | 9 | 89* | 82* | 82* | 96* | 93* | 82*
COc1ccc2cc(C(C)C(=O)O)ccc2c1 (configuration not stated) | 16 | -6 | 1 | . | 1 | . | . | . | . | .
O=C(COC(=O)c1ccc([N+](=O)[O-])s1)NC(=O)NCc1ccccc1 | 66* | 87* | 23 | 1 | 32 | 75* | 84* | 40 | 6 | -3
Cc1ccc(SCc2cn3c(C)csc3n2)cc1 | 75* | 84* | 9 | 3 | 85* | 80* | 80* | 96* | 86* | 86*
COc1cccc(C(=O)Nc2nc3ccccc3s2)c1 | 86* | 90* | -17 | -3 | 91* | 90* | 91* | 99* | 83* | 60*
Oc1ccc(-c2cn3cc(C(F)(F)F)ccc3n2)cc1 | 26 | 55* | -326 | 36 | 23 | 58* | 52* | 83* | 60* | 65*
COc1cc(NC(=O)CN(C)S(=O)(=O)c2ccc(-c3ccc(=O)[nH]n3)s2)cc(OC)c1 | 1 | -2 | -2 | -2 | -2 | . | . | . | . | .
O=C(O)Cc1ccc2ocnc2c1 | 7 | 13 | 8 | -3 | 5 | . | . | . | . | .
COc1ccc(C(=O)O/N=C(\N)c2ccc(OC)c(OC)c2)cc1 | 23 | 64* | 7 | 1 | 81* | 27 | 17 | 61* | 42 | 11
O=C1CC(c2ccc3c(c2)OCCO3)Oc2ccccc21 (configuration not stated) | 0 | 7 | 2 | 0 | 9 | . | . | . | . | .
SMILES | SENP8 block-1 | SENP6 block | SENP8 block-2 | Platelet DG rel | SENP7 block | SENP8 conf | SENP6 confirm | SENP7 confirm | Casp3 SENP sel | SENP luc ctr
COc1ccc(-c2nc(CN3CCN(C(=O)c4ccco4)CC3)c(C)o2)c(F)c1 | 0 | -13 | -30 | 0 | 0 | . | . | . | . | .
O=C(Nc1cccnc1)c1ccc2ccccc2c1O | 85* | 94* | -496 | -5 | 88* | 93* | 92* | 100* | 93* | 87*
CC(=O)Nc1ccc(N/C=C/C(=O)c2ccco2)cc1 | 2 | 11 | -51 | 20 | -1 | . | . | . | . | .
CSc1ccc(Cl)c(C(=O)NNC(=O)c2csc(N3CCOCC3)n2)c1 | -7 | -12 | -10 | 2 | 19 | . | . | . | . | .
Cc1ncn(-c2ccccc2)c1-c1ccccc1 | -4 | -11 | 12 | -4 | 8 | . | . | . | . | .
Oc1ccccc1C=NNc1nc2ccccc2s1 | . | . | -124 | . | . | . | . | . | . | .
CC(C)(C)OC(=O)C[C@H]1C/C=C\C[C@H](CC(=O)N[C@H](CO)Cc2ccccc2)C(=O)N[C@@H](Cc2ccccc2)COC1=O | 0 | -5 | 13 | . | 3 | . | . | . | . | .
CCCN(CC(=O)Nc1ccccc1OC)C(=O)CN1C(=O)NC(C)(C)C1=O | . | . | 6 | . | . | . | . | . | . | .
Cc1cccc(C)c1NC(=O)CN1CCN(CCCC(c2ccc(F)cc2)c2ccc(F)cc2)CC1 | -6 | -8 | 6 | . | -6 | . | . | . | . | .
